According to the supplement of paper PMC9694430:

The compounds below were run on LOC_OS03G50450-cb001 (assay: thermal shift delta Tm vs DMSO control; higher = stronger stabilization (binding)). Conditions: 12.5 µM; protein concentration 2 µM.
Summary of the method: (§1)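 Compounds dissolved in DMSO were added to purified rice kinase domain constructs, which had been expressed in E. coli, for differential scanning fluorimetry. Each well held 19.5 μl of 2 μM kinase in 100 mM potassium phosphate pH 7.5, 150 mM NaCl, 10% glycerol and 5 × SYPRO Orange. Fluorescence was followed from 25°C to 95°C at a rate of 0.05°C/s. Shifts in Boltzmann-fitted melting temperature are triplicate means relative to DMSO-only protein.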

Structure (SMILES)	thermal shift delta Tm
O=c1cc(N2CCOCC2)oc2c(-c3ccc4c(c3)OCCO4)csc12	0.44 °C
C=CC(=O)Nc1cc(Nc2nccc(-c3c[nH]c4ccccc34)n2)c(OC)cc1N(C)CCN(C)C	0.87 °C
Nc1nccc(Oc2ccc3c(C(=O)Nc4cccc(C(F)(F)F)c4)cccc3c2)n1	-0.18 °C
CC(C)(C)c1nc(-c2ccc(NC(=O)Nc3cccc(C(F)(F)F)c3)c3ccccc23)c2c(N)nccn12 [kira6]	0.7 °C
COc1ccc(-c2cc3c(C)nc(N)nc3n([C@H]3CC[C@H](OCCO)CC3)c2=O)cn1	0.14 °C
O=C(O)c1cc(O)c2c(c1)[C@@H]([C@H]1c3cc(C(=O)O)cc(O)c3C(=O)c3c(O[C@@H]4O[C@H](CO)[C@@H](O)[C@H](O)[C@H]4O)cccc31)c1cccc(O[C@@H]3O[C@H](CO)[C@@H](O)[C@H](O)[C@H]3O)c1C2=O [Sennoside B]	0.17 °C
NC(=O)c1cnc2[nH]ccc2c1N[C@@H]1[C@@H]2CC3C[C@H]1C[C@@](O)(C3)C2	3.97 °C
C=CC(=O)Nc1cccc(Nc2nc(Nc3ccc(OCCOC)cc3)ncc2F)c1	3.26 °C
CCS(=O)(=O)Nc1ccc2c(c1)/C(=C(/Nc1ccc(CN3CCCCC3)cc1)c1ccccc1)C(=O)N2 [Hesperadin]	2.45 °C
COc1cc2c(cc1OC)[C@@H]1C(=O)c3ccc4c(c3O[C@@H]1CO2)C=CC(C)(C)O4 [Deguelin]	0.4 °C
Cc1cc(Nc2cc(N3CCN(C)CC3)nc(/C=C/c3ccccc3)n2)n[nH]1 [ENMD-2076 L-(+)-Tartaric acid]	8.63 °C
Cc1ccc(NC(=O)c2ccc(CN3CCN(C)CC3)cc2)cc1Nc1nc(-c2cccnc2)cs1 [Masitinib (AB1010)]	0.58 °C
C=CC(=O)N1CC[C@@H](Oc2nc(Nc3ccc(N4CCC(N5CCN(C)CC5)CC4)cc3)c(C(N)=O)nc2CC)C1 [Naquotinib(ASP8273)]	4.82 °C
N#CC(=C(/N)Sc1ccccc1N)/C(C#N)=C(\N)Sc1ccccc1N	0.62 °C
COc1cc2/c(=N/c3ccc(Br)cc3F)nc[nH]c2cc1OCC1CCN(C)CC1 [Vandetanib (ZD6474)]	1.05 °C
O=C(Nc1cccc(C(F)(F)F)c1)c1cccc2cc(Oc3cc(CO)ncn3)ccc12	0.11 °C
CS(=O)(=O)CCNCc1ccc(-c2ccc3ncnc(Nc4ccc(OCc5cccc(F)c5)c(Cl)c4)c3c2)o1 [Lapatinib]	1.2 °C
c1cn2cc(-c3ccc4cn[nH]c4c3)nc(Nc3ccc(N4CCOCC4)cc3)c2n1 [Entospletinib (GS-9973)]	4.22 °C
CS(=O)(=O)c1cccc(CNc2nc(Nc3ccc4c(c3)CCC(=O)N4)ncc2C(F)(F)F)c1	3.56 °C
CN1CCN(Cc2ccc(NC(=O)Nc3ccc(Oc4ccnc(N)n4)cc3)cc2C(F)(F)F)CC1	-0.31 °C
OCCn1cc(-c2cnc3nnn(Cc4ccc5ncccc5c4)c3n2)cn1	0.8 °C
O=C1NC(=O)C(c2cnc3ccccn23)=C1c1cn2c3c(cc(F)cc13)CN(C(=O)N1CCCCC1)CC2	0.64 °C
C=CC(=O)N1CCC[C@@H](n2nc(-c3ccc(Oc4ccccc4)cc3)c3c(N)ncnc32)C1	1.39 °C
CC(C)(O)CNc1ncc(-c2ccnc(Nc3ccnc(Cl)c3)n2)c(CC2CC2)n1	0.3 °C
COc1ccc(S(=O)(=O)N(C(C)=O)c2ccccc2/C=C/c2cc[n+]([O-])cc2)cc1	0.17 °C

Each compound was assayed on LOC_OS03G50810-cb003 in the same assay as above. Conditions: 12.5 µM; protein concentration 2 µM.
Summary of the method: as §1

Structure (SMILES)	thermal shift delta Tm
COc1cc(OC)cc(-c2cc3cnc(N)nc3nc2NC(=O)NC(C)(C)C)c1	0.24 °C
COc1cc2nccc(Oc3ccc(NC(=O)C4(C(=O)Nc5ccc(F)cc5)CC4)cc3)c2cc1OC [Cabozantinib malate (XL184)]	0.59 °C
COc1ncc(-c2ccc3nccc(-c4ccnnc4)c3c2)cc1NS(=O)(=O)c1ccc(F)cc1F	1.09 °C
Cc1cc(C(C)Nc2ccccc2)c2nc(N3CCOCC3)cc(=O)n2c1 (stereo not drawn)	-0.02 °C
FC(F)(F)c1ccc(CNc2ccc(Cc3c[nH]c4ncc(Cl)cc34)cn2)cn1 [Pexidartinib (PLX3397)]	1.63 °C
NC(=O)c1ccc(N(C(N)=O)c2c(F)cccc2F)nc1-c1ccc(F)cc1F	0.25 °C
NCC(=O)Nc1ccc(-n2nc(C(F)(F)F)cc2-c2ccc3c(ccc4ccccc43)c2)cc1	0.37 °C
CCn1c(-c2nonc2N)nc2c(C#CC(C)(C)O)ncc(OC[C@H]3CCCNC3)c21	0.05 °C
Nc1cccc(S(=O)(=O)N2CCCN(S(=O)(=O)c3ccc4c(c3)OCCO4)CC2)c1	0.28 °C
C[C@@H]1COC(Nc2ccc3ncnc(Nc4ccc(OCc5nccs5)c(Cl)c4)c3c2)=N1 [Varlitinib]	0.41 °C
Cc1cc2c(F)c(Oc3ncnn4cc(OC[C@@H](C)OC(=O)[C@H](C)N)c(C)c34)ccc2[nH]1	0.18 °C
CNC(=O)c1ccc(-c2cnc3ncc(Cc4ccc5ncccc5c4)n3n2)cc1F	0.27 °C
CN(C)C/C=C/C(=O)Nc1cc2c(Nc3ccc(F)c(Cl)c3)ncnc2cc1O[C@H]1CCOC1 [Afatinib (BIBW2992)]	0.86 °C
O=c1cc(N2CCOCC2)oc2c(-c3ccc4c(c3)OCCO4)csc12	0.8 °C
C=CC(=O)Nc1cc(Nc2nccc(-c3c[nH]c4ccccc34)n2)c(OC)cc1N(C)CCN(C)C	1.28 °C
Nc1nccc(Oc2ccc3c(C(=O)Nc4cccc(C(F)(F)F)c4)cccc3c2)n1	0.17 °C
CC(C)(C)c1nc(-c2ccc(NC(=O)Nc3cccc(C(F)(F)F)c3)c3ccccc23)c2c(N)nccn12 [kira6]	4.91 °C
COc1ccc(-c2cc3c(C)nc(N)nc3n([C@H]3CC[C@H](OCCO)CC3)c2=O)cn1	0.45 °C
O=C(O)c1cc(O)c2c(c1)[C@@H]([C@H]1c3cc(C(=O)O)cc(O)c3C(=O)c3c(O[C@@H]4O[C@H](CO)[C@@H](O)[C@H](O)[C@H]4O)cccc31)c1cccc(O[C@@H]3O[C@H](CO)[C@@H](O)[C@H](O)[C@H]3O)c1C2=O [Sennoside B]	1.04 °C

Structure (SMILES)	thermal shift delta Tm
NC(=O)c1cnc2[nH]ccc2c1N[C@@H]1[C@@H]2CC3C[C@H]1C[C@@](O)(C3)C2	4.9 °C
C=CC(=O)Nc1cccc(Nc2nc(Nc3ccc(OCCOC)cc3)ncc2F)c1	3.81 °C
CCS(=O)(=O)Nc1ccc2c(c1)/C(=C(/Nc1ccc(CN3CCCCC3)cc1)c1ccccc1)C(=O)N2 [Hesperadin]	11.8 °C
COc1cc2c(cc1OC)[C@@H]1C(=O)c3ccc4c(c3O[C@@H]1CO2)C=CC(C)(C)O4 [Deguelin]	0.24 °C
Cc1cc(Nc2cc(N3CCN(C)CC3)nc(/C=C/c3ccccc3)n2)n[nH]1 [ENMD-2076 L-(+)-Tartaric acid]	7.35 °C
Cc1ccc(NC(=O)c2ccc(CN3CCN(C)CC3)cc2)cc1Nc1nc(-c2cccnc2)cs1 [Masitinib (AB1010)]	0.26 °C
C=CC(=O)N1CC[C@@H](Oc2nc(Nc3ccc(N4CCC(N5CCN(C)CC5)CC4)cc3)c(C(N)=O)nc2CC)C1 [Naquotinib(ASP8273)]	5.96 °C
N#CC(=C(/N)Sc1ccccc1N)/C(C#N)=C(\N)Sc1ccccc1N	0.78 °C
COc1cc2/c(=N/c3ccc(Br)cc3F)nc[nH]c2cc1OCC1CCN(C)CC1 [Vandetanib (ZD6474)]	2.26 °C
O=C(Nc1cccc(C(F)(F)F)c1)c1cccc2cc(Oc3cc(CO)ncn3)ccc12	0.03 °C
CS(=O)(=O)CCNCc1ccc(-c2ccc3ncnc(Nc4ccc(OCc5cccc(F)c5)c(Cl)c4)c3c2)o1 [Lapatinib]	1.16 °C
c1cn2cc(-c3ccc4cn[nH]c4c3)nc(Nc3ccc(N4CCOCC4)cc3)c2n1 [Entospletinib (GS-9973)]	2.13 °C
CS(=O)(=O)c1cccc(CNc2nc(Nc3ccc4c(c3)CCC(=O)N4)ncc2C(F)(F)F)c1	4.21 °C
CN1CCN(Cc2ccc(NC(=O)Nc3ccc(Oc4ccnc(N)n4)cc3)cc2C(F)(F)F)CC1	3.62 °C
OCCn1cc(-c2cnc3nnn(Cc4ccc5ncccc5c4)c3n2)cn1	0.22 °C
O=C1NC(=O)C(c2cnc3ccccn23)=C1c1cn2c3c(cc(F)cc13)CN(C(=O)N1CCCCC1)CC2	0.95 °C
C=CC(=O)N1CCC[C@@H](n2nc(-c3ccc(Oc4ccccc4)cc3)c3c(N)ncnc32)C1	1.07 °C
CC(C)(O)CNc1ncc(-c2ccnc(Nc3ccnc(Cl)c3)n2)c(CC2CC2)n1	0.65 °C
COc1ccc(S(=O)(=O)N(C(C)=O)c2ccccc2/C=C/c2cc[n+]([O-])cc2)cc1	0.09 °C
